Test results as given in the supplement of paper PMC13172266.
Structures can show the parent of a compound that is named as a salt.

Legend:
Test in all cases: cell proliferation relative to vehicle (% of vehicle); higher = less growth inhibition
Settings in all cases: 72 h
[1] = test system: U2932 TK216-resistant clone 2
Summary of the method: (§1)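 A library of 348 targeted inhibitors was screened against the ABC-DLBCL cell line U2932, using parental cells and two clones made resistant to an ETS-targeting agent through repeated exposure over almost a year. The cells were cultured at 37°C and 5% CO2 in medium containing 10% FBS and treated at 500 nM or 50 nM for 72 h, after which MTT was added for 4 h, stopped with 25% SDS, and absorbance was read on a Cytation 3. Proliferation is given as the percentage of proliferating cells relative to the vehicle, DMSO.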

[2] = test system: U2932 TK216-resistant clone 3
Summary of the method: as §1

U2932 parental = test system: U2932 parental
Summary of the method: as §1

| SMILES | cell proliferation ([1]; 50 nM) | cell proliferation ([1]; 500 nM) | cell proliferation ([2]; 50 nM) | cell proliferation ([2]; 500 nM) | cell proliferation (U2932 parental; 50 nM) | cell proliferation (U2932 parental; 500 nM) |
| --- | --- | --- | --- | --- | --- | --- |
| Cc1nc(NC(=O)N2CCC[C@H]2C(N)=O)sc1-c1ccnc(C(C)(C)C(F)(F)F)c1 | 98.4 | 78.7 | 96.2 | 85 | 97.7 | 91 |
| COCC[n+]1c2c(n(Cc3cnccn3)c1C)C(=O)c1ccccc1C2=O [YM155 (Sepantronium Bromide)] | -0.426 | -1.48 | -1.12 | -4.35 | 0.598 | -3.81 |
| O=C(O)c1ccc(Nc2ncc3c(n2)-c2ccc(Cl)cc2C(c2c(F)cccc2F)=NC3)cc1 | 104 | 80.2 | 112 | 86.2 | 99.6 | 65.5 |
| COc1cc(OCc2cccc(-c3ccccc3)c2C)cc(OC)c1CN1CCCC[C@H]1C(=O)O [PD-1/PD-L1 inhibitor 1] | 103 | 99.6 | 96.8 | 104 | 101 | 95.3 |
| COc1cc([C@@H]2c3cc4c(cc3[C@@H](O[C@@H]3O[C@@H]5CO[C@@H](c6cccs6)O[C@H]5[C@H](O)[C@H]3O)[C@H]3COC(=O)[C@H]23)OCO4)cc(OC)c1O [Teniposide] | 59 | 8.54 | 83 | 19.8 | 67.7 | 16.8 |
| CCn1c2ccccc2c2cc(Nc3ccnc(NCCCN4CCOCC4)n3)ccc21 | 85.4 | 91 | 74.8 | 88.1 | 83.6 | 91.7 |
| N#C/C(=C(/N)Sc1ccc(N)cc1)c1ccccc1C(F)(F)F | 102 | 98 | 90.8 | 92.8 | 104 | 99.2 |
| Cc1[nH]c2ccccc2c1CCNCc1ccc(/C=C/C(=O)NO)cc1 [Panobinostat (LBH589)] | 14.9 | 4.33 | 12.9 | 11.5 | 9.5 | 0.518 |
| O=C(c1cc(Cc2n[nH]c(=O)c3ccccc23)ccc1F)N1CCN(C(=O)C2CC2)CC1 | 103 | 99.3 | 103 | 103 | 99.6 | 94.9 |
| NC(=O)c1ccc(N(C(N)=O)c2c(F)cccc2F)nc1-c1ccc(F)cc1F | 106 | 100 | 108 | 99.3 | 99.3 | 98.7 |
| Cc1[nH]c(/C=C2\C(=O)Nc3ccc(S(=O)(=O)Cc4c(Cl)cccc4Cl)cc32)c(C)c1C(=O)N1CCC[C@@H]1CN1CCCC1 | 108 | 92.4 | 103 | 90.5 | 102 | 96.8 |
| C[C@H](NC(=O)/C(C#N)=C/c1cccc(Br)n1)c1ccccc1 | 108 | 111 | 109 | 102 | 105 | 102 |
| C#Cc1cccc(Nc2ncnc3cc(OC)c(OCCCCCCC(=O)NO)cc23)c1 | 93.7 | 43.4 | 96.3 | 52.5 | 89.5 | 43.9 |
| COc1cc(Nc2ncc(F)c(Nc3ccc4c(n3)NC(=O)C(C)(C)O4)n2)cc(OC)c1OC | 108 | 97.1 | 103 | 103 | 87.9 | 82.1 |
| CCCCCOC(=O)Nc1nc(=O)n([C@@H]2O[C@H](C)[C@@H](O)[C@H]2O)cc1F [Capecitabine] | 103 | 105 | 104 | 108 | 99.9 | 98.3 |
| CCCCCCCCCCCCc1ccc(S(=O)(=O)Nc2nncs2)cc1 | 102 | 88.7 | 102 | 100 | 101 | 100 |
| O=C(O)C(=O)O.[NH-][C@@H]1CCCC[C@H]1[NH-].[Pt+2] [Oxaliplatin] | 104 | 99 | 105 | 96.6 | 96.8 | 93.2 |
| CCn1c(-c2nonc2N)nc2c(C#CC(C)(C)O)ncc(OC[C@H]3CCCNC3)c21 | 91.1 | 54.1 | 97 | 66.9 | 90.5 | 58.6 |
| CN1CCN(CCOc2cc(OC3CCOCC3)c3c(Nc4c(Cl)ccc5c4OCO5)ncnc3c2)CC1 [Saracatinib (AZD0530)] | 103 | 97.1 | 99.6 | 101 | 94.1 | 98.9 |
| CN(C)CCOc1ccc(-c2nc(-c3ccncc3)c(-c3ccc4c(c3)CC/C4=N\O)[nH]2)cc1 | 93.3 | 89.5 | 96.6 | 97.4 | 93.3 | 94.8 |
| CCS(=O)(=O)N1CC(CC#N)(n2cc(-c3ncnc4[nH]ccc34)cn2)C1 | 107 | 118 | 111 | 104 | 104 | 105 |
| O=C(/C=C\n1cnc(-c2cc(C(F)(F)F)cc(C(F)(F)F)c2)n1)NNc1cnccn1 | 87.7 | 36.3 | 58.9 | 57.6 | 82.9 | 44.1 |
| O=C(O)CCNc1cc(N2CCc3ccccc3CC2)nc(-c2ccccn2)n1 | 103 | 100 | 105 | 102 | 99.3 | 99.8 |

| SMILES | cell proliferation ([1]; 50 nM) | cell proliferation ([1]; 500 nM) | cell proliferation ([2]; 50 nM) | cell proliferation ([2]; 500 nM) | cell proliferation (U2932 parental; 50 nM) | cell proliferation (U2932 parental; 500 nM) |
| --- | --- | --- | --- | --- | --- | --- |
| NC(=O)NO [Hydroxyurea] | 103 | 94.7 | 102 | 103 | 92.2 | 97.8 |
| O=C1CCC(N2C(=O)c3ccccc3C2=O)C(=O)N1 (stereo unspecified) [Thalidomide] | 105 | 106 | 104 | 101 | 103 | 101 |
| COCCOc1ccc2c(c1)ncn2-c1ccc2cccc(N3CCC(N)CC3)c2n1 | 107 | 106 | 103 | 94 | 99.8 | 90.4 |
| CS(=O)(=O)c1ccc(C(=O)Nc2ccc(Cl)c(-c3ccccn3)c2)c(Cl)c1 [Vismodegib (GDC-0449)] | 106 | 108 | 108 | 113 | 98.2 | 103 |
| CCN(CC)CCNC(=O)c1c(C)[nH]c(/C=C2\C(=O)Nc3ccc(F)cc32)c1C [Sunitinib Malate] | 107 | 94.6 | 99.4 | 92.6 | 101 | 104 |
| Cc1cn([C@H]2O[C@@H](CO)[C@H](O)[C@H]2F)c(=O)[nH]c1=O [Clevudine] | 100 | 103 | 96.2 | 103 | 98.8 | 96.8 |
| Cc1ccc(Nc2nccc(N(C)c3ccc4c(C)n(C)nc4c3)n2)cc1S(N)(=O)=O [Pazopanib HCl] | 110 | 102 | 101 | 99.6 | 95.2 | 105 |
| Cc1cc(N2CCOCC2)cc2[nH]c(-c3c(NC[C@@H](O)c4cccc(Cl)c4)cc[nH]c3=O)nc12 | 110 | 96 | 100 | 92.8 | 102 | 100 |
| Nc1cccc2c1CN(C1CCC(=O)NC1=O)C2=O (stereo unspecified) [Lenalidomide (CC-5013)] | 107 | 98 | 102 | 96 | 98 | 99.7 |
| COc1ccc2c(Oc3ccc(NC(=O)c4c(C)n(CC(C)(C)O)n(-c5ccccc5)c4=O)nc3)ccnc2c1 | 102 | 103 | 95.4 | 97.4 | 103 | 97 |
| CNCc1ccc(-c2[nH]c3cc(F)cc4c3c2CCNC4=O)cc1 | 101 | 94.9 | 99.8 | 108 | 96.6 | 93.4 |
| CCCS(=O)(=O)Nc1ccc(F)c(C(=O)c2c[nH]c3ncc(Cl)cc23)c1F | 99.4 | 97.3 | 106 | 106 | 95.1 | 95.6 |
| Clc1ccc(Nc2nnc(Cc3ccncc3)c3ccccc23)cc1 [Vatalanib (PTK787) 2HCl] | 109 | 99.8 | 108 | 113 | 93.1 | 102 |
| O=c1ncccn1[C@@H]1O[C@H](CO)[C@@H](O)[C@H]1O [Zebularine] | 111 | 95.5 | 102 | 99.9 | 105 | 102 |
| O=C(NCc1ccncc1)C12CC3CC(C1)CC(c1ccc(Cl)cc1)(C3)C2 | 105 | 91.5 | 105 | 98.3 | 98.2 | 98.2 |
| CC[C@H](CO)Nc1nc(NCc2ccccc2)c2ncn(C(C)C)c2n1 [Roscovitine (Seliciclib,CYC202)] | 105 | 102 | 107 | 107 | 99.6 | 106 |
| COc1ccc(-c2ccc3c(N4CCOC[C@@H]4C)nc(N4CCOC[C@@H]4C)nc3n2)cc1CO | 72.7 | 34.8 | 75.1 | 40.2 | 63.8 | 35.1 |
| Nc1nccc2c1ncn2C1C=C(CO)C(O)C1O (stereo unspecified) [3-Deazaneplanocin A (DZNeP)] | 103 | 86.2 | 102 | 82.1 | 98.1 | 81.5 |
| CC1(C)CC[C@]2(NC(=O)C(C)(F)F)CC[C@]3(C)[C@H](C(=O)C=C4[C@@]5(C)C=C(C#N)C(=O)C(C)(C)[C@@H]5CC[C@]43C)[C@@H]2C1 [Omaveloxolone (RTA-408)] | 95.5 | 10 | 103 | 23.8 | 93.8 | 14.7 |
| Oc1nc(-c2ccc(C(F)(F)F)cc2)nc2c1CSCC2 | 90.3 | 108 | 111 | 95.1 | 99.3 | 98.2 |
| CC(C)(C#N)c1cc(Cn2cncn2)cc(C(C)(C)C#N)c1 [Anastrozole] | 99.8 | 108 | 103 | 101 | 105 | 96.7 |
| CC(C)NCCCn1c(Sc2cc3c(cc2I)OCO3)nc2c(N)ncnc21 | 113 | 6.42 | 105 | 31.6 | 112 | 6.73 |
| O=c1c(O)c(-c2ccc(O)c(O)c2)oc2cc(O)cc(O)c12 [Quercetin] | 110 | 119 | 108 | 106 | 101 | 106 |
